The list shows a part of the results.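 Rule for the calls: active = mean activation above a set limit carried over from the earlier primary screen; inactive = the rest.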
Biological target: Caspase-7 (Homo sapiens) (UniProt P55210)
Experiment: activation of procaspase-7 enzyme – biochemical, absorbance, human, dual procaspase-3/-7 activator project, confirmation (AID 493115);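 note: 0% = DMSO only and 100% = DMSO with added 5 µM PC-7 enzyme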
Conditions: recombinant procaspase-7, Ac-DEVD-pNA absorbance 405 nm; at 8.5 µM; hits give high values; D23A/D198A/D206A mutant that cannot self-cleave

Caspase-7 (Homo sapiens), sequence (P55210 whole entry D23A/D198A/D206A): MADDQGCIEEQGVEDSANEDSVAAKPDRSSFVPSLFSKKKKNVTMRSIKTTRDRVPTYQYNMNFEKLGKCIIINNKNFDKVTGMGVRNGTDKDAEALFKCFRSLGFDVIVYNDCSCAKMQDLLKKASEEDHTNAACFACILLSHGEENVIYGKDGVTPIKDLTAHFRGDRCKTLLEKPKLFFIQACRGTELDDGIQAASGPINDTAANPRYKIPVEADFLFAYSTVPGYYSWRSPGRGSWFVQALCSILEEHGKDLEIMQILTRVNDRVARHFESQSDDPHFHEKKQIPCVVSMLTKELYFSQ

activation, inactive:
O=C1OCCN1C(=O)[C@H]1[C@H](c2ccc(F)cc2)C(c2ccccc2)=NN1c1ccc(Br)cc1 -35.1%
COc1ccc(Nc2ncc(C(=O)N3CCN(c4ccccc4OC)CC3)c3ccccc23)cc1 2.22%
Nc1cccc2c1C(=O)N(Cc1nnc(-c3ccccc3Br)o1)C2=O -35.8%
Fc1ccc(N2N=C(c3cccs3)CC2c2ccco2)c(F)c1 (stereo not given) -34.9%
CCCCOC(=O)Cn1c(=O)n(CC(=O)OCCCC)c2cc(C)ccc21 0.05%
CC1(C)Cc2c(C#N)c(SCc3nc4ccccc4[nH]3)nc(N3CCOCC3)c2CO1 -34.3%
CC(=O)Oc1ccc2c(C)c(CC(C)O)c(=O)oc2c1 (stereo not given) -34%
COc1ccc(/C=N/Nc2nc3ccccc3c(=O)[nH]2)cc1 0.2%
CCN(CC)c1ccc2oc(=O)c(C)nc2c1 -21%
COc1ccccc1N=Cc1c(O)c2ccccc2oc1=O -13.5%
CCOC(=O)C1(CCOC)CCN(Cc2cc3ccccc3s2)CC1 2.06%
COc1ccc(-c2onc3ccc(C(C)=O)cc23)cc1 -35.4%
COc1ccc2sc(-c3ccc(S(C)(=O)=O)cc3)c(C#Cc3cncn3C)c2c1 -34.2%
COc1ccc(Nc2ncnc3sc(-c4ccccc4)cc23)c(OC)c1 -12.6%
CNS(=O)(=O)c1cccc(C(=O)NC2CCCc3ccccc32)c1 (stereo not given) 0.28%

Source: PubChem BioAssay AID493115 (The Scripps Research Institute Molecular Screening Center, 2011)
